PubChem BioAssay

How the values were obtained:
PEG-3 [1] = molecular target: PEG-3 (UniProt Q6IN02); test: inhibition of PEG-3 promoter-driven reporter – cell-based, HeLa, luciferase, CREF/GAPDH counter-screen panel, dose response (AID 624167); settings: CREF/GAPDH counter-screens; HeLa PEG-Prom luciferase reporter, overnight, run 1, dose range 1, at 100 µM (top of the series) unless noted
PEG-3 [2] = molecular target: PEG-3 (UniProt Q6IN02); test: as above; settings: CREF/GAPDH counter-screens; HeLa PEG-Prom luciferase reporter, overnight, run 2, dose range 1, at 100 µM (top of the series) unless noted

PEG-3, sequence (Q6IN02 whole entry, looked up): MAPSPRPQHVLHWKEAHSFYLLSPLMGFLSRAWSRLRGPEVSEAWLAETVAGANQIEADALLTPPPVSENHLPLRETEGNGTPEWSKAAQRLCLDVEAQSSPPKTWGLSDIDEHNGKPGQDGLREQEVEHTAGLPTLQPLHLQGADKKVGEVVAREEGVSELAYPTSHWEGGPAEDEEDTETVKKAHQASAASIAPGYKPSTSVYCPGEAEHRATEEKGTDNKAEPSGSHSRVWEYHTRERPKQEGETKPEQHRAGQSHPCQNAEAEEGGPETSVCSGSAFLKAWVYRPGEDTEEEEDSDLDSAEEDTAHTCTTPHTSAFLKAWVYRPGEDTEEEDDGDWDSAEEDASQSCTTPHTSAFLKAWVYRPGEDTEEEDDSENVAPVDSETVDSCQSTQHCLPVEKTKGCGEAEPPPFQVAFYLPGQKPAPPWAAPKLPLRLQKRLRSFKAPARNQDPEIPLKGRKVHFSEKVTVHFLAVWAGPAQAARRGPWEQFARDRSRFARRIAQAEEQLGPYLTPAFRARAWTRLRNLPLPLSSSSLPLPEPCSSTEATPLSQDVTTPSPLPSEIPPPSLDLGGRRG

| Compound | inhibition (PEG-3 [1]) | inhibition (PEG-3 [2]) |
| --- | --- | --- |
| CN(C)c1ccc(N=Nc2nc3ccccc3n2C)cc1 | 98.1% | 98.9% |
| COc1cccc(NC(=O)CN(C)C(=O)c2cccnc2Nc2cccc(C(F)(F)F)c2)c1 | 102% | 102% |
| O=C(O)CN1C(=O)/C(=C\c2ccccc2OCc2ccc(Cl)cc2Cl)SC1=S | 102% | 99.9% |
| c1ccc(C[C@H]2CNCCN2CCCCC2CCCCC2)cc1 | 102% | 101% |
| Nc1c(C(=O)Nc2cccc(C(=O)O)c2)sc2nc3c(cc12)CCCC3 | 92.6% | 77.5% |
| C[C@@H](C(=O)Nc1ccc2c(c1)OCCO2)n1c(=O)[nH]c2ccccc2c1=O | 53.8% | 39.3% |
| CC(=O)N1CCN(c2cc(-c3ccccc3)nc3cc(-c4cccc(Cl)c4)nn23)CC1 | 101% | 95.5% |
| Cc1nn(-c2ccccc2Cl)c(Cl)c1/C=N/Nc1nc2ccccc2s1 | 57.6% | 47.3% |
| CCOC(=O)CN(C(=O)CSc1nnc2c(n1)[nH]c1ccc(F)cc12)c1ccccc1 | 99.9% | 99.2% |
| CCOc1ccc(Nc2c3ccccc3nc3ccccc23)cc1 | 97.9% | 101% |
| CCOC(=O)c1c(NC(=O)CSc2nnnn2-c2ccccc2OCC)sc2c1CC(C)(C)NC2(C)C | 98.8% | 102% |
| CCc1ccc2c(c1)Sc1ccccc1CC2N1CCN(C)CC1 (stereo unspecified) | 102% | 102% |
| Cc1cc(C)c2c(N)c3ccccc3nc2n1 | 102% | 101% |
| c1ccc(CN2CCC(Nc3nc(-c4cccnc4)nc4ccccc34)CC2)cc1 | 102% | 94.1% |
| O=C(Nc1ccccc1N1CCOCC1)c1cc(-c2ccncc2)nc2ccccc12 | 93.7% | 88% |
| Oc1[nH]c2ccc(Br)cc2c1N=NC(=S)Nc1ccc(F)cc1 | 89.9% | 100% |
| COc1cc(OC)c(OC)cc1CCC(C)NCCC(c1ccccc1)c1ccccc1 (stereo unspecified) | 100% | 96.7% |
| CCc1cccc(CC)c1NC(=S)NCCc1c(C)[nH]c2ccc(C)cc12 | 89.5% | 83.9% |
